Screening results (PubChem)
GSIS activator: GLuc luminescence reporter in INS-1E cells, primary screen for activators of glucose-dependent secretion of insulin | INS-1E GLuc reporter insulin secretion, 2-3 h | activation, % at 16.6 µM | 0.61% of 370,000 active | AID 743287, 2014;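 active means lowest replicate activation of at least 40%, so every replicate reaches that level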;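 further: 0% = median of neutral control wells and 100% = median of IBMX positive control wells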
FGF22 binding-1: binders of human FGF22 protein, primary screen, FGF22 synaptogenesis inhibitor project, biophysical, thermal shift, single point | recombinant FGF22 thermal shift, SYPRO orange fluorescence; percent of sucrose octasulfate shift, DMSO zero | activity (Tm shift, normalised), % at 9.99 µM | 1.5% of 340,000 active;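 active means mean Tm shift, scaled 0 neutral to 100 positive control, at about 1.3% or above, every replicate too, limit read from the data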
Target sequence (Q9HCT0 whole entry, looked up): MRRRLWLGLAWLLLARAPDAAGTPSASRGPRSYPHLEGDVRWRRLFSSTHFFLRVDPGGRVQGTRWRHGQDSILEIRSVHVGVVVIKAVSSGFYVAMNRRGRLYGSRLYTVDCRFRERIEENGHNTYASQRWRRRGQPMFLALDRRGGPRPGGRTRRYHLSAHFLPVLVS
ERAP1 HTS inh: human ERAP1 aminopeptidase inhibitors, primary screen, biochemical, single point, plate reader | Endoplasmic reticulum aminopeptidase 1 (Homo sapiens), Q9NZ08 | recombinant ERAP1, Leu-AMC fluorescence, 60 min | AID 652197, 2013 | inhibition, % at 10.7 µM | 0.15% of 340,000 active;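 active means mean replicate inhibition of at least 30%, or all replicates individually reaching that 30% level; inactive means mean below 30% and not every replicate reaching it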;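 further: 0% = neutral control wells and 100% = L-leucinethiol positive control wells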
Casp6 inh: human caspase-6 inhibitors, primary screen, biochemical, VEID-R110 fluorescence, single point, set 2; P55212; purified caspase-6, Z-VEID-R110 cleavage fluorescence; inhibition, % at 12.5 µM; 0.53% of 350,000 active; AID 686996, 2013;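 active means mean inhibition across replicates at least about 35%, with every replicate also reaching that limit, limit read from the data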;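 further: 0% = median of neutral control wells and 100% = no fluorescence left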
SIRT5 inh: SIRT5 desuccinylase inhibitors, primary screen, biochemical, fluorescence imaging, single point, set 5; NAD-dependent protein deacylase sirtuin-5, mitochondrial (Homo sapiens), Q9NXA8; Purified SirT5, succinyl-peptide AMC, trypsin-coupled fluorescence; inhibition, % at 15 µM; 1.1% of 330,000 active; AID 652115, 2013; in the data active means inhibition above about 15%
Target sequence (Q9NXA8 whole entry, looked up): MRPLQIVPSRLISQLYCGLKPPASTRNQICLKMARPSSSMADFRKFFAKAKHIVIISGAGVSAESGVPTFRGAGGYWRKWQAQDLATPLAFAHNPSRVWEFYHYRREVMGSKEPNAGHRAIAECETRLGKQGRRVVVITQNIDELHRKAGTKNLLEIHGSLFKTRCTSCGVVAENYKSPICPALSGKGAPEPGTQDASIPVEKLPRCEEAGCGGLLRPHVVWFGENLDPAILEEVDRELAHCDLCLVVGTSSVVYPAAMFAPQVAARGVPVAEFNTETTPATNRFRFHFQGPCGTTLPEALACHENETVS
FGF22 binding-2: binders of human FGF22 protein, dose response, FGF22 synaptogenesis inhibitor project, biophysical, thermal shift, cherry-pick retest; shares compounds with FGF22 binding-1; recombinant FGF22 thermal shift, SYPRO orange fluorescence; thermal shift activity, °C (ΔTm) at 38 µM; 2% of 1,000 active;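 active means fitted rise in melting shift crosses a set limit at or below the top valid dose tested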
FGF22 TSA DP: binders of human FGF22 protein, dose response, FGF22 synaptogenesis inhibitor project, biophysical, thermal shift, dry powder; shares compounds with FGF22 binding-1; Thermal shift assay, SYPRO orange, melting temperature shift; Tm shift (activity), % at 38 µM; 50 tested, under 10 active;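 active means compounds whose fitted dose curve of melting temperature shift rises past a set threshold within the tested doses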
SYPRO no-protein: compound-only thermal shift signal without protein, dose response, artefact control for FGF22 binder project, biochemical, cherry-picked samples, RT-PCR instrument. shares compounds with FGF22 binding-1. compound-only SYPRO orange thermal shift counter-screen, no protein. AC50, µM (top dose mostly 38 µM). 2% of 1,000 active. AID 743019, 2013;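 active means rising signal whose fitted curve reaches the 0.54 level within the top valid dose, showing a melting point, actives reach about 13 µM in these data; inactive means the rest, including activity in the opposite direction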; further: value is where the raw curve crosses a fixed level and not half-maximal
Starred values were filed as active, the others as inactive; i = inactive; · = no result given; ! = repeats disagree; [ ] = another dose, or the depositor's remark. In the library only some 3.3% were active in any assay of this set; here they are far more common.

SMILES	GSIS activator	FGF22 binding-1	ERAP1 HTS inh	Casp6 inh	SIRT5 inh	FGF22 binding-2	SYPRO no-protein	others
CO[C@H]1CN(C)C(=O)c2cc(NC(=O)c3cccc(F)c3)ccc2OC[C@@H](C)N(C(C)=O)C[C@H]1C	6	·	·	·	·	·	·
COc1ccc(C)cc1NS(=O)(=O)c1ccc(NS(=O)(=O)c2ccc(NC(C)=O)cc2)cc1	-1	2.9*	2	1	3	-0.008	i	FGF22 TSA DP=0
COCC(=O)N(C)C[C@@H]1Oc2cc(C#Cc3ccccc3)ccc2S(=O)(=O)N([C@@H](C)CO)C[C@H]1C	20	1.6*	4	3	0	0.027[42 µM]	i
O=C(Nc1ccc(O)cc1)c1cccc(Oc2ccc([N+](=O)[O-])cc2)c1	-9	3.1*	-3	2	-2	0.16	i
CC(C)C#Cc1cnc2c(c1)C(=O)N([C@H](C)CO)C[C@H](C)[C@H](CN(C)C(=O)c1cnccn1)O2	6	1.5*	-4	0	-6	-0.007[42 µM]	i
O=C(Nc1cccnc1)c1cccc(S(=O)(=O)Nc2ccccc2F)c1	-12	0	-3	5	1	·	·
O=[N+]([O-])c1ccc(CSc2nnc(Cc3ccccc3)o2)cc1	-7	1.4*	·	-2	-3	0.023	i
N#C[C@@H]1[C@H](c2ccc(C3=CCCCC3)cc2)[C@H](CO)N1S(=O)(=O)c1ccccc1	-6	0	-3	-1	-3	·	·
CCOc1ccccc1OCC(=O)Nc1cc(C)on1	·	0	2	5	-13	·	·
Cc1ccc(C(=O)Nc2ccc(C(F)(F)F)n(C)c2=O)cc1	-7	·	1	-2	0	·	·
O=C(O)COc1ccccc1/C=C1\SC(=S)N(/N=C/c2ccccc2O)C1=O	1	·	·	·	·	·	·
C[C@H](CO)N1C[C@H](C)[C@H](CN(C)Cc2ccc3cccnc3c2)OCc2cn(nn2)CCCC1=O	-2	·	·	·	·	·	·
O=C(OCC(=O)c1cccs1)c1cccc(C(=O)OCC(=O)c2cccs2)n1	3	2.2*	-2	2	-3	0.026	i
COc1cccc(S(=O)(=O)N2CC[C@@H]3[C@@H](CO)Nc4ccc(Br)cc4[C@@H]32)c1	-20	·	·	·	·	·	·
CC(=O)N(C)C[C@@H]1Oc2ncc(C#CC(C)(C)O)cc2C(=O)N([C@@H](C)CO)C[C@H]1C	45	1.6*	2	2	-3	-0.045	i
CCc1cc(-c2n[nH]c(C)c2-c2ccc3c(c2)OCCO3)c(O)cc1O	·	·	·	·	·	·	·	FGF22 TSA DP=0
Cc1ccc(Nc2c([N+](=O)[O-])ccc3nonc23)c(C)c1	11	0	-2	-3	-2	·	·
C[C@@H]1CN([C@H](C)CO)S(=O)(=O)c2ccc(-c3ccc(F)cc3)cc2O[C@@H]1CN(C)C(=O)Nc1ccccc1F	-20	1.8*	-1	-4	-1	0.12	i
COc1ccc2oc(C(=O)N(Cc3ccco3)Cc3cccs3)c(C)c2c1	-23	0	1	9	1	·	·
N#C[C@@H]1[C@@H](c2ccc(C3=CCCCC3)cc2)[C@H](CO)N1S(=O)(=O)c1ccccc1	-2	1.3*	-1	-5	1	-0.2	i
O=C(NCC[C@H]1CC[C@@H](NC(=O)C2CCOCC2)[C@@H](CO)O1)Nc1ccc(Cl)cc1	-15	1.6*!	2	-1	-2	0.33[42 µM]	i
C[C@@H]1CCCCO[C@@H](CN(C)C(=O)c2ccccc2)[C@H](C)CN([C@H](C)CO)C(=O)c2cc(NC(=O)Nc3ccccc3)ccc2O1	-29	-1	2	1	0	·	·
COc1ccc(CN(C)C[C@@H]2OCCCC[C@H](C)Oc3ccc(NC(=O)NC(C)C)cc3C(=O)N([C@H](C)CO)C[C@@H]2C)cc1	0	0	2	0	-3	·	·
CC=Cc1ccc2n(c1=O)C[C@H]1[C@H](CO)[C@@H](C(=O)N(C)C)N(CCC(F)(F)F)[C@@H]21 (mixture of isomers)	11	0	-4	-1	-4	·	·
Cc1ccc(S(=O)(=O)N[C@H]2CC[C@@H](CCNC(=O)C3CCOCC3)O[C@H]2CO)cc1	4	1	6	-3	-1	·	·
SMILES	GSIS activator	FGF22 binding-1	ERAP1 HTS inh	Casp6 inh	SIRT5 inh	FGF22 binding-2	SYPRO no-protein	others
COc1ccc(-n2nnnc2SCC(=O)Nc2ccc3c(c2)OCCO3)c(OC)c1	-5	·	·	·	·	·	·
CN1c2ccc(C3=CCCCC3)cc2[C@H]2[C@H](CCN2C(=O)C2CCCCC2)[C@@H]1CO	-15	·	0	-1	9	·	·
O=C(c1ccc2c(c1)OCO2)N1CC(=O)N2[C@@H](CO)[C@H](c3ccc(C#CCC4CCCC4)cc3)[C@@H]2C1	-31	1.8*	1	3	13	-0.027	i
Cn1ncc2c(Nc3ccc(Cl)c(Cl)c3)ncnc21	30	9.1*	0	·	1	0.15	i
COc1cc(NS(=O)(=O)c2ccc(NS(=O)(=O)c3ccc(NC(C)=O)cc3)cc2)nc(OC)n1	11	1.4*	-4	-1	6	0.12	i
Cc1ccc(S(=O)(=O)Nc2ccc3c(c2)CC(=O)N([C@H](C)CO)C[C@@H](C)[C@H](CN(C)C(=O)Nc2ccccc2)O3)cc1	11	2.2*	2	1	3	0.13	i
COc1ccc(Br)cc1S(=O)(=O)Nc1ncccc1C	3	1.5*	1	-1	-6	0.057	i
CN(C)CCN1C(=O)C2C3C=CC(C3)C2C1=O (centres undefined)	4	15*	-3	1	-15	-0.047	i
